From PubChem BioAssay AID624354 (Sanford-Burnham Center for Chemical Genomics, 2012)
The whole screen tested about 360,000 compounds, of which about 3,800 (1.1%) were called active. The list comes from a sample in which actives are over-represented; it also holds similar structures and randomly drawn compounds. A number with no mark means an inactive call.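 The calls were made as follows: active = compounds causing at least 50% loss of cell viability in the single-dose screen, relative to plate controls; inactive = the rest.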

Experiment: viability loss with TRAIL in NB7+C8 cells, primary screen, TRAIL sensitizer project, cell-based, ATPlite luminescence (AID 624354)
Details: at 10 µM, active compounds read high

| SMILES | inhibition (viability loss, TRAIL sensitization) |
| --- | --- |
| Cc1ccc(NC(=O)CCC(=O)N2CCC(c3ccccc3)=N2)cc1S(=O)(=O)N1CCCCC1 | 18.8% |
| COc1cc2nnn(-c3ccncc3)c2cc1OC | -16.3% |
| COc1cccc(C(=O)Nc2ccc3nc4n(c(=O)c3c2)CCCCC4)c1 | 23.6% |
| CC(C)=NN1C(=O)c2ccccc2NC1(C)C | 0.317% |
| CN(C(=O)Nc1ccc(Cl)cc1)n1cnc2ccccc2c1=O | 7.39% |
| Cc1ccnc(N2C(=O)c3ccc([N+](=O)[O-])cc3C2=O)c1 | -23.1% |
| COc1cccc(/C=N\NC(=O)C2=NNC(=O)C2C)c1O (stereo unspecified) | 61.6% (active) |
| O=C(c1cc2ccccc2o1)N1CCN(c2cccc(C(F)(F)F)c2)CC1 | -2.4% |
| O=C(CCCCCCCC(=O)N1CCCCC1)N1CCCCC1 | 1.6% |
| O=c1oc2ccccc2cc1-c1cn(-c2ccccc2)c(=S)[nH]1 | 82.7% (active) |
| Cc1oc2c(F)c(F)c(F)c(F)c2c1S(=O)(=O)Nc1cccc(C(F)(F)F)c1 | 29.6% |
| CCCOC1CCCN(Cc2cn(C)nc2-c2ccccc2F)C1 (stereo unspecified) | 3.04% |
| CCOc1ccc(C(CCc2ccccc2)NC(=O)c2ccc(OC)c(OC)c2)cc1OCC (stereo unspecified) | 30.5% |
| C[C@@H]1CC2=C(C(=O)OC(C)(C)O2)[C@@H](C2CC2)O1 | -8.67% |
| COc1ccc(NC(=O)c2ccc(C#CC(C)(C)O)cc2)cc1 | 0.194% |
| COC(=O)c1cccc(C(=O)N2CCCC(Nc3ccc4c(c3)OCCO4)C2)c1 (stereo unspecified) | -3.93% |
| COC(=O)c1ccc(NCc2cc(O)ccc2O)cc1 | 55.3% (active) |
| CC(C)(C)OC(=O)C[C@@H]1C/C=C\C[C@@H](CC(=O)N[C@H](CO)Cc2ccccc2)C(=O)NC[C@@H](c2ccccc2)OC1=O | 3.83% |
| CCCCc1nc(NCCN)c(C#N)c2c1CSC(C)(C)C2 | 57.7% (active) |
| N#CCCN(C(=S)Nc1ccc(Cl)c(Cl)c1)C1CCCCC1 | -41.1% |
| Cc1ccc(N/C=C/C(=O)c2ccccc2)cc1C | 78.5% (active) |
| Cc1cc(C)cc(OCC(=O)Nc2ccc(N3CCOCC3)cc2N2CCOCC2)c1 | 6.27% |
| CC(C)CCC(C)NC(=O)c1ccc2nccnc2c1 (stereo unspecified) | 13.2% |

| SMILES | inhibition (viability loss, TRAIL sensitization) |
| --- | --- |
| O=C(Nc1n[nH]c(C(F)(F)F)n1)c1cccs1 | -2.07% |
| CC(OC(=O)CNC(=O)c1ccco1)C(=O)Nc1ccc(Cl)cn1 (stereo unspecified) | 8.79% |
| NC(=O)c1ccc(N2CCOCC2)nc1 | -4.39% |
| COc1ccc([N+](=O)[O-])cc1NC(=O)C(C)OC(=O)C1c2ccccc2Oc2ccccc21 (stereo unspecified) | 5.23% |
| COc1ccc2c(c1)cc1n2CCN=C1NN | 6.58% |
| O=C(CN1C(=O)c2ccccc2S1(=O)=O)N1CCc2ccccc21 | 61.8% (active) |
| C=CCNC(=O)c1ccc2c3n(nc2c1)-c1ccc(C)cc1CO3 | 47.7% |
| CCCCC(=O)Nc1cc(C)c2c(=O)oc3ccccc3c2n1 | 58.6% (active) |
| O=C(NCc1ccc(Cl)cc1)c1cc2c(nc3sccn32)s1 | 0.401% |
| COC(=O)[C@@]1(Sc2ccc(C)cc2)CC(=O)N(c2cccc(SC)c2)[C@@H]1c1ccccc1 | 24.6% |
| Cc1cc(Cl)c2oc(C(=O)N3CCC(O)(c4ccccc4)CC3)c(C)c2c1 | 12.6% |
| CC(C)COc1ccc(C(=O)NNC(=O)CCC(=O)c2cccs2)cc1 | -0.727% |
| CC(C)C[C@@H](COc1ccccc1)N1CCN(CC(C)C)CCC1=O | -6.68% |
| Cc1ccc(-n2cc3ccc([N+](=O)[O-])cc3n2)cc1 | 25.5% |
| Cc1ccc(C2Nc3ccccc3C(=O)N2CCN2CCNC2=O)cc1 (stereo unspecified) | -20.4% |
| CCN(C(=O)COc1ccc(C(=O)c2ccccc2)cc1)c1ccccc1 | 5.81% |
| CN(C)C(=O)c1cccc(-c2cnc3c(NC=O)cc(-c4ccc(F)cc4)cn23)c1 | 16.1% |
| CCC(=O)Nc1ccc(S(=O)(=O)Nc2c(NC)c3ccccc3oc2=O)cc1 | 1.26% |
| O=c1[nH]c(CCl)nc2cc(-c3ccc(Cl)cc3)sc12 | 94.8% (active) |
| NNC(=O)C1CCCn2c1nc1sc3c(c1c2=O)CCCC3 (stereo unspecified) | 55.9% (active) |
| CCOC(=O)C1CCCN(C(=O)c2sc3nc(C)nc(N4CCOCC4)c3c2C)C1 (stereo unspecified) | 15.8% |
| OCC1(Cc2ccccc2C(F)(F)F)CCN(Cc2cccc3cnccc23)CC1 | 2.15% |
| Nc1c(-c2cccc(Cl)c2)cnn1-c1cccc([N+](=O)[O-])c1 | -1.5% |
